Source: PubChem BioAssay (NCATS)
Results filed as inconclusive are left out. A call without a number means that no potency is given here. Activity calls are given as the source filed them. Unless noted, calls follow the shape of the full dose curve.

Legend:
[1] = qHTS for Inhibitors of the Functional Ribonucleoprotein Complex (vRNP) of Lassa (LASV) Arenavirus: LASV Primary Screen - GLuc reporter signal (AID 1347082; calls by dose curve; tested in HEK293 reporter line; also: nearly all actives have a fitted effect of over 60% in size); conditions: LASV minigenome vRNP, Gaussia luciferase reporter; series mostly up to 57.5 µM
[2] = qHTS for Inhibitors of the Functional Ribonucleoprotein Complex (vRNP) of Lassa (LASV) Arenavirus: Viability assay - alamar blue signal for LASV Primary Screen (AID 1347083; calls by dose curve; tested in HEK293 reporter line; also: nearly all actives have a fitted effect of over 80% in size); conditions: cell viability, alamar blue fluorescence (LASV minigenome counter-screen); series mostly up to 57.5 µM
[3] = qHTS for Inhibitors of the Functional Ribonucleoprotein Complex (vRNP) of Lymphocytic Choriomeningitis Arenaviruses (LCMV): Viability assay - alamar blue signal for LCMV Primary Screen (AID 1347085; calls by dose curve; tested in HEK293 reporter line; also: nearly all actives have a fitted effect of over 80% in size); conditions: alamar blue viability counter-screen, LCMV vRNP screen cells; series mostly up to 57.5 µM
[4] = target: Nucleoprotein (Lymphocytic choriomeningitis virus (strain Armstrong)) (UniProt P09992); test: qHTS for Inhibitors of the Functional Ribonucleoprotein Complex (vRNP) of Lymphocytic Choriomeningitis Arenaviruses (LCMV): LCMV Primary Screen - GLuc reporter signal (AID 1347086); conditions: LCMV minigenome vRNP cell assay, Gaussia luciferase reporter; series mostly up to 57.5 µM; also: nearly all actives have a fitted effect of over 70% in size
Potency is read from the fitted curve at half-maximal effect.

Sequence of Nucleoprotein (Lymphocytic choriomeningitis virus (strain Armstrong)) (P09992 whole entry, looked up): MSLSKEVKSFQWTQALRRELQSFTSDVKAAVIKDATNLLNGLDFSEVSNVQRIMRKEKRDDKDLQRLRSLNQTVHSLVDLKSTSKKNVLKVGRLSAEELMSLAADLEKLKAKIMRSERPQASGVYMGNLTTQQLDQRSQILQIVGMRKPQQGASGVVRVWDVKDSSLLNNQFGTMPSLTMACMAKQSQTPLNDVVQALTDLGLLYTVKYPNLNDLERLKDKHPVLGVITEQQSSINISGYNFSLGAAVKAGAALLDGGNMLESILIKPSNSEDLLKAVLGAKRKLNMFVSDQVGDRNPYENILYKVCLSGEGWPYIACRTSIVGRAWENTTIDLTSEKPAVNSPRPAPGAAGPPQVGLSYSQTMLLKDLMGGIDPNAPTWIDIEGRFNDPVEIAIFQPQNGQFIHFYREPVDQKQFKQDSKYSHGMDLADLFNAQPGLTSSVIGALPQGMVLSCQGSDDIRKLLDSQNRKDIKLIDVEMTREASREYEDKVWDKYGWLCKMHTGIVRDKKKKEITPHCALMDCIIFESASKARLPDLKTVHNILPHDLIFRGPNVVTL

SMILES	Potency [1]	Potency [2]	Potency [3]	Potency [4]
CN1CC[C@@]2([C@@]34CCN(C)C3Nc3ccccc34)c3ccccc3NC12 (stereo not given in full)	inactive	inactive	inactive	inactive
COc1c2c(nc3occc13)C(CCC(C)(C)O)(OC)C(O)CC2 (stereo not given)	inactive	inactive	inactive	inactive
CC1=CC(=O)OC2CC3OC4C[C@@H](C)C5OC6CC7O[C@]8(C)C/C=C\C9OC%10CC%11OC(CC(C)CO)CC(O)[C@]%11(C)OC%10CC9OC8C[C@]7(C)O[C@]6(C)CCC5OC4C[C@]3(C)OC12 (stereo not given in full)	inactive	inactive	inactive	inactive
C/C=C(/CC[C@@H](C)[C@H]1CC[C@H]2C3=CC[C@H]4[C@H](C)[C@@H](O)CC[C@]4(C)[C@H]3CC[C@]12C)C(C)C	inactive	inactive	inactive	inactive
O=c1c(-c2ccc(O)cc2)coc2cc(O[C@@H]3O[C@H](CO)[C@H](O)[C@H](O)[C@H]3O)ccc12	inactive	inactive	inactive	inactive
CC(=O)OCC(=O)[C@@]1(O)CC[C@H]2[C@@H]3CCC4=CC(=O)CC[C@]4(C)[C@@H]3C(=O)C[C@@]21C	inactive	inactive	inactive	inactive
COC(=O)c1cc2c([nH]c3ccccc32)c(C)n1	inactive	inactive	inactive	inactive
CC1=CC(=O)/C(=C(/C)O)C(=O)O1	inactive	inactive	inactive	inactive
CC[C@@H](O)C[C@H]1CCC[C@@]2(C[C@@H]3OC(=O)/C=C/[C@@](C)(O)[C@@H](O)[C@H](C)[C@@H](O)[C@H](OC4CCC(N(C)C)C(C)O4)[C@@H](O)[C@](C)(O)CCCCC/C=C/[C@@H]4CC(C)(C)O[C@@]4(O)C[C@H](O2)[C@H]3C)O1 (stereo not given in full)	inactive	inactive	inactive	inactive
O=C1C[C@@H](c2ccc(O)c(O)c2)Oc2c1ccc(O[C@@H]1O[C@H](CO)[C@@H](O)[C@H](O)[C@H]1O)c2O	inactive	inactive	inactive	inactive
CC(=O)O[C@@]1(C)C[C@@H](O)[C@]2(O)C=CO[C@@H](O[C@@H]3O[C@H](CO)[C@@H](O)[C@H](O)[C@H]3O)[C@@H]21	inactive	inactive	inactive	inactive
COc1cc(/C=C2/C(=O)Nc3ccccc32)cc(OC)c1O	inactive	inactive	inactive	inactive
O=c1oc(-c2ccc(O)c(O)c2)cc2cc(O)cc(O)c12	inactive	inactive	inactive	inactive
Cc1c(O)ccoc1=O	inactive	inactive	inactive	inactive
COc1cc2c(cc1OC)OC(C)(C)C=C2	inactive	inactive	inactive	inactive
COc1cc(C(=O)O[C@H]2C/C(C)=C/CC/C(C)=C/[C@@H](O)C2C(C)C)ccc1O (stereo not given in full)	inactive	inactive	inactive	inactive
O=c1cc(-c2ccccc2)oc2cc(O)ccc12	inactive	inactive	inactive	inactive
CC1=CCC(C(C)C)=CC1	inactive	inactive	inactive	inactive
Cc1cc(-c2nnc3n2CCCCC3)c(C)n1-c1ccccc1	inactive	inactive	inactive	inactive
CC(=O)OC1C(OC(C)=O)C2C(C)CC3OC(=O)C(C)C3CC2(C)C1OC(C)=O (stereo not given)	inactive	inactive	inactive	inactive

SMILES	Potency [1]	Potency [2]	Potency [3]	Potency [4]
C[C@@H]1CC[C@H]2[C@H](C)[C@H]3CC[C@H]4C5[C@@H](O)CC6=CC(=O)CC[C@]6(C)[C@H]5C[C@H]4C3C(=O)N2C1 (stereo not given in full)	inactive	inactive	inactive	inactive
CC12CCC(C1)C(C)(C)C2O (stereo not given)	inactive	inactive	inactive	inactive
NC1C(O)OC(CO)[C@@H](O)[C@@H]1O[C@H]1O[C@@H](C(=O)O)C(O)C(O)C1O (stereo not given in full)	inactive	inactive	inactive	inactive
O=C1CC(c2ccc(O[C@@H]3OC(CO)[C@@H](O)C(O)C3O)cc2)Oc2cc(O)ccc21 (stereo not given in full)	inactive	inactive	inactive	inactive
CC1(C)C=Cc2c(c3ccccc3[nH]c2=O)O1	inactive	inactive	inactive	inactive
C=C1[C@H]2C[C@H]3[C@H]4N5C[C@]6(C)CCC[C@]47[C@H]([C@H]2O)[C@]3(C[C@]5(O)[C@H]67)[C@@H]1O	inactive	inactive	inactive	inactive
NC1=NCCCC1	inactive	inactive	inactive	inactive
CC(C)(O)Cc1ccccc1	inactive	inactive	inactive	inactive
C[N+](C)(C)CCOP(=O)([O-])OC[C@H](O)CO	inactive	inactive	inactive	inactive
CC(Cc1c[nH]c2ccccc12)C(=O)O (stereo not given)	inactive	inactive	inactive	inactive
CC(C)C1=CC2=CC[C@@H]3[C@](C)(CCC[C@@]3(C)C(=O)O)[C@H]2CC1	inactive	inactive	inactive	inactive
CC1C(=O)OC2CCN3CC=C(COC(=O)C(C)(O)C1(C)O)C23 (stereo not given)	inactive	inactive	inactive	inactive
Cc1c(O)cccc1C(=O)N[C@@H](CSc1ccccc1)[C@H](O)CN1C[C@H]2CCCC[C@@H]2C[C@@H]1C(=O)NC(C)(C)C	inactive	inactive	inactive	inactive
O=CN1CCCCC1	inactive	inactive	inactive	inactive
CN1C(=O)[C@@H]2C[C@@]3([C@@]45C[C@H]6C(=O)N(C)[C@@H](Cc7ccccc7)C(=O)N6[C@@H]4Nc4ccccc45)c4ccccc4N[C@H]3N2C(=O)[C@@H]1Cc1ccccc1	inactive	inactive	inactive	inactive
O=C1c2c(O)cc(O)cc2O[C@H](c2ccc(O)c(O)c2)[C@@H]1O	inactive	inactive	inactive	inactive
CC(C)(O)Cn1c(NC(=O)c2ccc(-c3cn[nH]c3)s2)nc2cc(CN3CCOCC3)ccc21	3.43 µM (active)	3.43 µM (active)	4.32 µM (active)	10.9 µM (active)
CCCC1CCOC(C)S1 (stereo not given)	inactive	inactive	inactive	inactive
CCCCCCCCCC=O	inactive	inactive	inactive	inactive
C[C@]12C=CC(=O)C=C1CC[C@@H]1[C@@H]2[C@@H](O)C[C@@]2(C)[C@@H]1CC[C@]2(O)C(=O)CO	inactive	inactive	inactive	inactive

SMILES	Potency [1]	Potency [2]	Potency [3]	Potency [4]
CS(=O)(=O)N1CCN(Cc2cc3nc(-c4cccc5[nH]ncc45)nc(N4CCOCC4)c3s2)CC1	1.72 µM (active)	0.968 µM (active)	1.22 µM (active)	1.37 µM (active)
COc1ccc2c(c1)C(=O)CC(c1ccc(OC)c(OC)c1)O2 (stereo not given)	inactive	inactive	inactive	inactive
N#CC(=Cc1ccc(O)c(O)c1)C(=O)NCc1ccccc1	inactive	inactive	inactive	inactive
CCCCCCCCCCCC	inactive	inactive	inactive	inactive
CC(C)=CC(=O)O[C@@H]1Cc2cc3ccc(=O)oc3cc2OC1(C)C	inactive	inactive	inactive	inactive
COC(=O)c1cc(OC)cc(O)c1C(=O)c1c(O)cc(C)cc1O	inactive	inactive	inactive	inactive
CC[C@H](C)C(=O)N[C@H]1CCCN1C(=O)/C=C/c1ccccc1	inactive	inactive	inactive	inactive
O=C1C=C(O)c2cccc(O)c2C1=O	inactive	inactive	inactive	inactive
CC1=C[C@H]2OC(=O)[C@@H](C)[C@H]2C[C@@H]2[C@H]1C[C@@H](O)[C@@]2(C)O	inactive	inactive	inactive	inactive
COC(=O)[C@@]1(C)CC[C@]2(C)CC[C@@]3(C)C(=CC(=O)C4[C@@]5(C)CC[C@H](O)C(C)(C)[C@@H]5CC[C@]43C)[C@H]2C1 (stereo not given in full)	inactive	inactive	inactive	inactive
COc1cc(C)c(C(=O)Oc2cc(C)c(C(=O)O)c(O)c2C)c(O)c1C(=O)O	inactive	inactive	inactive	inactive
COc1n[nH]c2nncnc12	inactive	inactive	inactive	inactive
CO[C@H]1C=CO[C@@]2(C)Oc3c(C)c(O)c4c(O)c(c5c(c4c3C2=O)NC2(CCN(CC(C)C)CC2)N=5)=NC(=O)C(C)=CC=C[C@H](C)[C@H](O)[C@@H](C)[C@@H](O)[C@@H](C)[C@H](OC(C)=O)[C@H]1C	inactive	inactive	inactive	inactive
C/C(=N/N=C(\C)c1ccccc1O)c1ccccc1O	inactive	inactive	inactive	inactive
CCOC(=O)c1c(C)cc(O)cc1O	inactive	inactive	inactive	inactive
CC(C)(COP(=O)(O)OP(=O)(O)OC[C@H]1O[C@@H](n2cnc3c(N)ncnc32)[C@H](O)[C@@H]1OP(=O)(O)O)[C@H](O)C(=O)NCCC(=O)NCCS	inactive	inactive	inactive	inactive
O=c1cc(-c2ccc(O)c(O)c2)oc2ccccc12	inactive	inactive	inactive	inactive
c1coc(Cn2cccc2)c1	inactive	inactive	inactive	inactive
CN1CCc2cc3c(cc2C1)OCO3	inactive	inactive	inactive	inactive
COC(=O)c1ccccc1OC	inactive	inactive	inactive	inactive
